NPR1 antag: Natriuretic polypeptide receptor (hNpr1) antagonism - Primary qHTS | HEK293 hNpr1 GloSensor cGMP, ANP-stimulated luminescence | Atrial natriuretic peptide receptor 1 (Homo sapiens), P16066 | Potency, µM (series often up to 46.3 µM), without a hit: at the top dose activity change, negative = inhibition, hits mostly inhibitors | actives 1.6% (n = 76,000); calls by dose curve; further: on the % scale 0 is the no-effect control and ±100 the full control effect; nearly all actives have a fitted effect of over 60% in size
Target sequence (P16066 whole entry, looked up): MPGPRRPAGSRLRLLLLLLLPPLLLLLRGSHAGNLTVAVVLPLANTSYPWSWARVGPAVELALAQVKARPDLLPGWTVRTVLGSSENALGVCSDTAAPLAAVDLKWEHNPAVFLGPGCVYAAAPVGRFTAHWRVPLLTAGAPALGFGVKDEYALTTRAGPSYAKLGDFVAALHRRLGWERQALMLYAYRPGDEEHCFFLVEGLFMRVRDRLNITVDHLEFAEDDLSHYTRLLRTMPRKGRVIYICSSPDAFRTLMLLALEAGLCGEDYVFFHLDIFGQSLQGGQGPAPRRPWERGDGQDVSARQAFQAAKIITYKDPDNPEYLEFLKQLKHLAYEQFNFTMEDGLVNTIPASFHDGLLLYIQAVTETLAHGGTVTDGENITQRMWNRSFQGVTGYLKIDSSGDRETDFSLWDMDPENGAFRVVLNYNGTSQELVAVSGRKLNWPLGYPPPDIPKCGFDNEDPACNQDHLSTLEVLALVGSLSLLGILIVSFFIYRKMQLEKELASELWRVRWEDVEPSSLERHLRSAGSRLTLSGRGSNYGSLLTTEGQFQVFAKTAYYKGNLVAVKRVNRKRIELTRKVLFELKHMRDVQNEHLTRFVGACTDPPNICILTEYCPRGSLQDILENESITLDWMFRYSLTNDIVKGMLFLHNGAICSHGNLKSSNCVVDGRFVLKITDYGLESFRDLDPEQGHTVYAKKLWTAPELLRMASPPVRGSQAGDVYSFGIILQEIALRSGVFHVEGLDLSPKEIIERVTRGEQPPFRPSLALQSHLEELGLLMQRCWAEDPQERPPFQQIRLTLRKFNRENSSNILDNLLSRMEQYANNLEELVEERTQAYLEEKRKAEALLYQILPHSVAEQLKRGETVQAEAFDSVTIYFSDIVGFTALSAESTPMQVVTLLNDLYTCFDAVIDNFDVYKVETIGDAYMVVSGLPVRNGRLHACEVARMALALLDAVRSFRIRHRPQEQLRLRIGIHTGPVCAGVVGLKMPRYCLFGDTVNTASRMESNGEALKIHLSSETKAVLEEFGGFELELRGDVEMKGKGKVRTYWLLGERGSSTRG
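HEK293 cells stably expressing human Npr1 and cGMP GloSensor pGS-40F, loaded 2 h with 2% GloSensor reagent, given compound 30 min at room temperature. Luminescence read before and 20 min after 0.1 nM hNppA.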
FLuc inh: Firefly luciferase inhibition profiling of diverse chemical library using quantitative high-throughput screening. Luciferin 4-monooxygenase (Photinus pyralis), P08659. AID 1347043, 2019. actives 2.5% (n = 76,000). purified P. pyralis luciferase, luminescence, biochemical. Potency, µM (top dose mostly 115 µM), most hits filed as inhibitors; further: on the % scale 0 is the no-effect control and ±100 the full control effect; nearly all actives have a fitted effect of over 65% in size
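Purified 10nM P. pyralis luciferase with 10uM D-luciferin and 10uM ATP in 50mM Tris acetate pH 7.5, 10mM Mg acetate, 0.01% Tween-20, 0.05% BSA. qHTS titration; luminescence read by CCD imager.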
3T3 cytotox: Cytotoxic Profiling in NIH 3T3 Cell Line of Diverse Libraries Using Quantitative High-Throughput Screening; NIH 3T3 viability, CellTiter-Glo ATP luminescence, 48-72 h; actives 4.3% (n = 94,000); Potency, µM (titrated, usually from 96.7 µM), without a hit: top-dose activity change, negative = cytotoxicity, most hits filed as inhibitors; further: on the % scale 0 is the no-effect control and ±100 the full control effect; nearly all actives have a fitted effect of over 55% in size
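Cytotoxicity is measured as loss of cellular ATP: NIH 3T3 cells (400/well) are exposed to compound for 48 or 72 hr at 37 °C, then CellTiter-Glo luminescence is imaged after 10 min at room temperature.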
GPT2 inhibitor: Primary qHTS assay for inhibitors of Glutamate pyruvate transaminase 2 (GPT2). Alanine aminotransferase 2 (Homo sapiens), Q8TD30. Recombinant GPT2, coupled pyruvate oxidase/HRP Amplex Red fluorescence. Potency, µM (series often up to 57.7 µM), without a hit: at the top dose activity change, negative = inhibition, hits mostly inhibitors. actives 0.25% (n = 100,000). AID 1671188, 2021; further: on the % scale 0 is the no-effect control and ±100 the full control effect; nearly all actives have a fitted effect of over 60% in size
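GPT2 10ng/uL, a-KG 250uM, L-Ala 2mM, HEPES pH7.5 + 0.0001% Tween; 30 min RT. Then Amplex mix (PO/HRP/ThPP), 30 min RT dark, fluorescence. AOA 50uM used as positive control.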
HEK293 tox: Cytotoxic Profiling in HEK 293 Cell Line of Diverse Libraries Using Quantitative High-Throughput Screening | HEK 293 viability, ATP luminescence (CellTiter-Glo), 48-72 h | Potency, µM (doses to about 115 µM), without a hit: at the top dose activity change, negative = cytotoxicity, usual class: inhibitors | actives 6.6% (n = 94,000) | AID 1345083, 2018; further: on the % scale 0 is the no-effect control and ±100 the full control effect; nearly all actives have a fitted effect of over 60% in size
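qHTS cytotoxicity; HEK 293, 250 cells/well; compound pinned; 48 or 72 hr, 37 degree Celsius, 5% CO2, 95% humidity; CellTiter-Glo, 10 min RT; luminescence (ATP).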
NPR1 antag cnf: Natriuretic polypeptide receptor (hNpr1) antagonism - Confirmation | shares compounds with NPR1 antag | HEK293 hNpr1 cGMP GloSensor luminescence, ANP-stimulated | Potency, µM (titrated, usually from 57.6 µM), for inactives: at the highest dose activity change, negative = inhibition, most hits filed as inhibitors | actives 76% (n = 1,400) | AID 1347044, 2019; calls by dose curve; further: nearly all actives have a fitted effect of over 70% in size
Npr2 selectivity: Natriuretic polypeptide receptor (hNpr2) antagonism - Subtype selectivity assay; shares compounds with NPR1 antag; HEK293 hNpr2 GloSensor cGMP luminescence, CNP-stimulated; Potency, µM (top dose mostly 57.6 µM), for inactives: at the top dose activity change, negative = inhibition, usual class: inhibitors; actives 67% (n = 1,400); AID 1347046, 2019; calls by dose curve; further: nearly all actives have a fitted effect of over 70% in size
FLuc inh counter: Natriuretic polypeptide receptor (hNpr1) antagonism - Confirmation firefly luciferase (FLuc) inhibition counterscreen. shares compounds with NPR1 antag. purified FLuc enzyme, luminescence, Km substrate. Potency, µM (series often up to 57.6 µM), for inactives: at the top dose activity change, negative = inhibition, most hits filed as inhibitors. actives 0.7% (n = 1,400); further: 0% is about no effect
GloSensor ctrl: Natriuretic polypeptide receptor (hNpr1) antagonism - Counterscreen GloSensor control cell line; shares compounds with NPR1 antag; HEK293 GloSensor cGMP, SNP-stimulated, luminescence; Potency, µM (series often up to 57.6 µM), without a hit: at the highest dose activity change, negative = inhibition, hits mostly inhibitors; actives 69% (n = 1,400); calls by dose curve; further: on the % scale 0 is the no-effect control and ±100 the full control effect; nearly all actives have a fitted effect of over 70% in size
Active calls of the source: *; i = inactive; u = inconclusive; x = not tested or not shown; [ ] = dose if it differs, or a comment. Shown are actives, neighbours in structure and some others; about 10% of the full set was active somewhere. Unless noted, the call rests on the fitted dose curve; in most records, active means well fitted curve in the direction sought with a large enough effect; inconclusive means small, poorly fitted or top-dose-only effect, or another doubt; inactive means no such curve, though single readings can be large; an effect the other way counts as inactive or inconclusive. Potency means the concentration at half of the fitted maximal effect.

SMILES	NPR1 antag	FLuc inh	3T3 cytotox	GPT2 inhibitor	HEK293 tox	NPR1 antag cnf	Npr2 selectivity	FLuc inh counter	GloSensor ctrl
Cc1cc(NC(=O)C(C)(C)Oc2nn(CCOc3ccccc3)c3ccccc23)n(C)n1	25µM*	i	u	-4%[88.5 µM]	u	35µM*	35µM*	2%[86.2 µM]	31µM*
CC(C)NC(=O)N(C1CC1)C1CCOC2(CCN(C(=O)C3CC3)CC2)C1 (stereo not given)	x	x	-10%	i	-1%	x	x	x	x
Cc1nn2c(c1-c1ccccc1OCc1ccccc1)N(C(=O)COc1ccccc1C(N)=O)CCC2	7.1µM*	i	6.3µM*	u	u	17µM*	11µM*	0%	0%
COCCN1CCOc2nc(-c3cc4ccccc4o3)ncc2C1=O	13µM*	i	u	-7%[88.5 µM]	u	9.9µM*	9.9µM*	0.5µM*	7.9µM*
Cc1ncoc1C(=O)NCC(=O)N1CCCCCNC(=O)CC1c1ccccc1 (stereo not given)	1%	i	-11%	-11%	-11%	x	x	x	x
COCCn1c2c(c(=O)n1-c1ccccc1)CCN(C(=O)c1ccccc1)C2	2%[70.6 µM]	i	u	-1%[88.5 µM]	i	x	x	x	x
CN(C)[S+](=O)([O-])c1ccc2c(c1)OCCN(Cc1ccc(C(F)(F)F)cc1)C2	18µM*	i	45µM*	-20%[88.5 µM]	u	13µM*	18µM*	-13%[86.2 µM]	8.9µM*
O=C(N[C@@H]1COCC[C@@H]1OCc1ccccc1)c1nc2ncccc2[nH]1	3%	i	-1%	0%	-6%	x	x	x	x
N#Cc1cccc(CN2CCOC[C@H]2c2ncc(-c3ccc(Cl)s3)[nH]2)c1	28µM*	i	u	u	u	40µM*	u	-2%[86.2 µM]	u
Cc1cc(=O)n(CC(=O)Nc2ccccc2C)c(N2CCc3ccccc3C2)n1	u	i	u	i	u	u	-22%	2%	-27%
O=C(NCc1ccc(F)cc1)c1ccc2nc(-c3cccnc3Cl)oc2c1	x	x	u	-4%	-22%	x	x	x	x
Cc1ccc(C)c(CN2C(=O)NC3(CCN(C(=O)Cc4cccc(F)c4)CC3)C2=O)c1	u	i	u	-18%	u	u	u	3%	u
CC(C)CNC(=O)c1nc2sccn2c1-c1cccc(C#N)c1	x	x	-26%[138 µM]	-14%[88.5 µM]	-13%[172 µM]	x	x	x	x
Cc1cnc(C(=O)N2CCCC(c3nnc4n3CCN(C3CCCC3)C4)C2)cn1 (stereo not given)	x	x	-9%	-18%	2%	x	x	x	x
COC1=Cc2c(nc3n(c2=O)C(C)C(=O)NC3(O)C(C)C)OC=C1 (stereo not given)	x	x	x	-33%[27.3 µM]	x	x	x	x	x
COc1ccc(NC(=O)c2cc3n(n2)CC(c2ccc4c(c2)OCO4)OC3)cc1Cl (stereo not given)	u	i	-4%	i	u	u	-26%	-4%	u
Cn1cccc1-c1noc(C2CCN(C(=O)CCc3ccccc3)CC2)n1	x	x	u	-8%	u	x	x	x	x
CN(Cc1ccncc1)C1CCOc2ccccc21 (stereo not given)	0%[70.6 µM]	i	u	i	u	x	x	x	x
COc1cncc(Nc2cnc3ccc(-c4ccc(OC)nc4)nn23)c1	1%[70.6 µM]	i	-24%[138 µM]	u	u	x	x	x	x
Cc1nnc([C@@H]2CC(F)(F)CN2C(=O)c2n[nH]c3ccccc23)o1	2%	i	-4%	i	i	x	x	x	x
O=C(Nc1ccc(Cl)cc1)Nc1cccc(-c2cccc(N3CCCC3)n2)c1	x	x	x	-8%	x	x	x	x	x
Cn1nccc1C(=O)N1CCCN(CCc2ccccc2)c2ccccc21	u	i	u	i	u	19µM*	14µM*	-1%	-29%
COCCN1C(=O)c2ccccc2C(C(=O)Nc2ccccc2C)C12CCCCC2 (stereo not given)	6%	i	u	2%	-26%	x	x	x	x
CCc1nc(CC)n2ccn(Cc3ccc(OC)cc3)c(=O)c12	2%	i	u	0%	u	x	x	x	x
Cc1cccc(C(=O)N2CCCCCC2c2nnc(-c3ccccc3)o2)c1 (stereo not given)	4%	i	u	1%	u	x	x	x	x
COc1ccc(-c2cccc(C(=O)N3CCN(C(=O)c4ccc(C)cc4)CC3)c2)nn1	x	x	-23%	x	u	x	x	x	x
Cc1cccc(C(=O)N2CC(N(C)Cc3cccnc3)C2)c1	3%	i	i	u	10%	x	x	x	x
O=C(Nc1ccc(Cl)cc1)N1CCC(C(=O)N2CCC(N3Cc4ccccc4C3=O)CC2)CC1	x	x	u	i	u	x	x	x	x
COC(=O)[C@@H]1Cc2ncn(Cc3ccc(OC)cc3)c2CN1C(=O)c1cccs1	0%[70.6 µM]	i	u	i	-19%[172 µM]	x	x	x	x
